# Experimental data: the supplement of paper PMC4962491
# ± gives the standard deviation of the averaged measurements.
# Test system: FaDu
# Test: mitochondrial oxygen consumption rate normalised to cell number, Z score vs plate DMSO wells; higher = higher oxygen consumption (negative = OCR reduction)
# Conditions: treatment time 24 h, assay medium: 5 mM glucose, 5 mM pyruvate, 4 mM glutamine
# Protocol: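 Secondary screen: FaDu cells were incubated 24 h with the top 130 primary hits at 0.08, 0.4, 2 or 10 uM. Mitochondrial-specific OCR (basal minus antimycin A) was measured on a Seahorse XF96 in medium with 5 mM glucose, 5 mM pyruvate and 4 mM glutamine and normalised to Hoechst cell number. OCR score = (OCR - mean of plate DMSO wells) / SD of plate DMSO wells. Three repeats.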
# 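Also: compound exposure in DMEM (4 mM L-glutamine, 5 mM glucose), antimycin A injected at 2 µM after the basal reading and its residual OCR subtracted from basal.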
Compound,mitochondrial oxygen consumption rate normalised (0.08 µM),mitochondrial oxygen consumption rate normalised (0.4 µM),mitochondrial oxygen consumption rate normalised (2 µM),mitochondrial oxygen consumption rate normalised (10 µM)
NS(=O)(=O)c1cc2c(cc1Cl)N=CNS2(=O)=O,-0.245 ± 2.1,0.722 ± 0.73,0.0559 ± 1.2,0.507 ± 1.1
CO[C@@]12[C@H](COC(N)=O)C3=C(C(=O)C(C)=C(N)C3=O)N1C[C@@H]1N[C@@H]12,-0.603 ± 0.39,1.96 ± 0.85,-1.73 ± 1.2,-3.99 ± 1.3
S=c1[nH]cnc2nc[nH]c12,0.147 ± 1.5,0.888 ± 1.4,-2.8 ± 1.2,-2.54 ± 0.98
Nc1c2ccccc2nc2ccccc12,-1.04 ± 0.95,-0.393 ± 0.47,-2.4 ± 0.075,-9.41 ± 0.65
COc1ccc2c(c1)c(CC(=O)O)c(C)n2C(=O)c1ccc(Cl)cc1,-1.16 ± 1.6,-0.0955 ± 0.33,0.286 ± 1.6,-0.792 ± 1.6
Oc1c(Br)cc(Br)c2cccnc12,0.816 ± 1.4,1.29 ± 1,-0.243 ± 2.5,-3.74 ± 2
c1ccc2c(c1)CCCC2C1=NCCN1 (stereo not given),-1.42 ± 2.7,-0.536 ± 1.1,-0.793 ± 1,-0.259 ± 1
CCCCCCc1ccc(O)cc1O.Nc1c2ccccc2nc2ccccc12,-0.393 ± 1.3,-0.59 ± 2.2,-2.14 ± 1.1,-6.38 ± 0.68
CC(=O)O[C@H]1C[C@@]2(C)[C@@H](C[C@@H](O)[C@H]3[C@@]4(C)CC[C@@H](O)[C@@H](C)[C@@H]4CC[C@@]32C)/C1=C(\CCC=C(C)C)C(=O)O,0.246 ± 2.1,-0.851 ± 1.9,0.0549 ± 0.78,-0.138 ± 1.1
CCCCCC(=O)O[C@]1(C(C)=O)CC[C@H]2[C@@H]3CCC4=CC(=O)CC[C@]4(C)[C@H]3CC[C@@]21C,0.448 ± 1.4,0.998 ± 0.5,0.00301 ± 1.9,-3.48 ± 1.8
